m-calpain inh – inhibitors of pig calpain II | 220,000 tested, 0.37% active | AID 1236 | inhibition, % at 16 µM | purified calpain II, fluorogenic peptide substrate, 30 min;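 active = inhibition above about 50%, limit read from the data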
FAS-TE inh – blocks the thioesterase domain of human fatty acid synthase; recombinant FAS-TE, OMFH fluorogenic substrate, fluorescence endpoint; 360,000 tested, 0.67% active; AID 602261; inhibition, % at 15 µM;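 active = compounds whose normalised, plate-corrected inhibition of enzyme fluorescence in the single-dose primary screen is 50% or more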
MIN6 prolif – induces beta-cell replication in MIN6 cells; 330,000 tested, 0.29% active; AID 2380; proliferation, % at 10 µM; MIN6 cells proliferation, ATPlite luminescence, 48 h; cells starved in 0.2% serum; 100% = growth in 10% serum;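 active = compounds whose signal lies at least 3.5 SD above the mean of all wells on their plate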
Cardio protect – protects H9c2 cardiomyocytes from peroxide injury | 360,000 tested, 0.63% active | AID 588492 | H2O2 injury protection, ATPLite, 2 h | protection from H2O2 cell death, % at 20 µM;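 active = compounds giving at least 50% protection of heart cells from peroxide-induced death in the single-dose screen, raw or plate-pattern-corrected value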
aDG glyco up – increases alpha dystroglycan glycosylation | Pro5-aDG cells, alpha-DG glycosylation AlphaScreen (IIH6); 0% Pro5, 100% B10-LARGE cell signal | activation, % at 10 µM | 360,000 tested, 0.22% active | AID 624168;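 active = activation of at least 8% versus controls, or a plate z-score of at least 8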;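 note: Pro5 are CHO cells carrying HIG-tagged alpha-DG that lacks glycosylation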
TAG inh – inhibitors of triacylglycerol accumulation; H9c2 cells, Nile Red lipid (TAG) fluorescence; cells loaded with 200 µM oleic acid; inhibition, % at 12.5 µM; 230,000 tested, 0.66% active;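 active = pattern-corrected inhibition of lipid staining of at least 50% with the nuclear-stain viability signal not falling by more than 50%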
FAS-TE conf – confirmation of human fatty acid synthase thioesterase inhibitors; 2,300 tested, 45% active; recombinant FAS-TE, OMFH fluorogenic substrate, fluorescence; AID 624325; inhibition, % at 15 µM; shares compounds with FAS-TE inh;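 active = compounds inhibiting the enzyme by at least 50% at 15 µM in any one of the replicates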
Large screens that a line does not name were inactive (follow-up assays come after a bar, where shown). A selection: hits, their analogues and other compounds. The true share with any hit is near 2.3%.

CC(C)N1CCc2c(sc(NC(=O)c3ccc([N+](=O)[O-])o3)c2C(N)=O)C1	FAS-TE inh 60 (no result: m-calpain inh) | FAS-TE conf 71
O=C(CSc1nc2ccccc2c(=O)n1-c1ccccc1Cl)Nc1cccc(S(=O)(=O)N2CCOCC2)c1	FAS-TE inh 95 (no result: TAG inh) | FAS-TE conf inactive
Cc1ccc(C)c(CN2C(=O)c3ccccc3S(=O)c3ccc(C(=O)N4CCN(c5ccccn5)CC4)cc32)c1 (centres undefined)	FAS-TE inh 72 | FAS-TE conf inactive
O=C(Nc1ncc2c(n1)-c1ccccc1OC2)c1cccc([N+](=O)[O-])c1	FAS-TE inh 55 | FAS-TE conf 64
CC1Cc2ccccc2N1CC(=O)Nc1ccc2c(c1)OCCCO2 (centres undefined)	none (no result: m-calpain inh)
CS(=O)(=O)c1ccc(-c2csc(C(O)c3cccc(Cl)c3)n2)cc1 (centres undefined)	FAS-TE inh 52 (no result: m-calpain inh, MIN6 prolif) | FAS-TE conf inactive
CCOC(=O)[C@@H]1[C@H]2COc3cc(OC)ccc3[C@H]2N2C(=O)N(c3cccc(Cl)c3)C(=O)[C@@]12C	FAS-TE inh 74 (no result: m-calpain inh) | FAS-TE conf 48
O=C(O)c1ccc(N/N=C/c2ccc(-c3cc(Cl)ccc3Cl)o2)cc1	FAS-TE inh 81 | FAS-TE conf 84
Cc1cc2nc(C(C)(C)C)c(CC3CCCCC3)n2c(C)c1Br	none (no result: m-calpain inh, MIN6 prolif, Cardio protect, TAG inh)
Cc1nc(Sc2ccc(Cl)cc2)c(C#N)c(C)c1[N+](=O)[O-]	FAS-TE inh 64 | FAS-TE conf inactive
CCOC(=O)[C@@H]1[C@H]2COc3ccc(Br)cc3[C@@H]2N2C(=O)N(c3ccc(F)cc3)C(=O)[C@@]12C	none (no result: m-calpain inh)
CCCCn1c(O)c2n(c1=O)Cc1ccccc1N=C2c1ccccc1	none (no result: m-calpain inh, MIN6 prolif, TAG inh)
O=[N+]([O-])c1ccc(NC(=S)N2CCc3ccccc32)cc1	none (no result: m-calpain inh)
O=C(CSc1nnc(-c2ccc(O)cc2)n1Cc1ccco1)c1ccccc1	none
COc1ccccc1CN1CC(C(=O)NCC2(O)CCCCC2)CCC1=O (centres undefined)	none (no result: m-calpain inh, MIN6 prolif)
C[C@H](CO)N1C[C@H](C)[C@H](CN(C)C(=O)NC2CCCCC2)Oc2cc(-c3cccnc3)ccc2S1(=O)=O	none (no result: m-calpain inh, MIN6 prolif)
O=[N+]([O-])c1cc(CS(=O)(=O)Oc2ccc(Cl)cc2)c(O)c([N+](=O)[O-])c1	FAS-TE inh 57 (no result: m-calpain inh) | FAS-TE conf 68
CCN(C(=O)COC(=O)c1cc(-c2cccc3ccccc23)nc2ccccc12)C1CCS(=O)(=O)C1 (centres undefined)	FAS-TE inh 60 | FAS-TE conf inactive
COc1cc(OC)c2ccc(=O)oc2c1C(CC(=O)N1CCN(c2ccccc2)CC1)c1ccc2c(c1)OCO2 (centres undefined)	FAS-TE inh 51, Cardio protect 70 | FAS-TE conf inactive
CC(OC(=O)c1ccc2c(c1)OCO2)C(=O)NC1CCCCC1C (centres undefined)	none (no result: m-calpain inh)
CC(C)(C)c1ccc(CSc2ccc(S(=O)(=O)N3CCOCC3)cn2)cc1	FAS-TE inh 82 (no result: m-calpain inh) | FAS-TE conf 74
COC(=O)[C@@]1(Cc2ccc(OC)cc2)[C@H]2c3cc(C(=O)N4CCCC4)n(CCc4c[nH]c5ccccc45)c3C[C@H]2CN1C(=O)c1ccccc1	FAS-TE inh 58 (no result: m-calpain inh, MIN6 prolif, Cardio protect, TAG inh) | FAS-TE conf inactive
CCOC(=O)c1sc(NC(=O)c2cccs2)cc1C	none (no result: TAG inh)
CCCCn1nnnc1C1(C)CCC(=O)N1Cc1cccnc1 (centres undefined)	none (no result: m-calpain inh, MIN6 prolif, Cardio protect, TAG inh)
CCc1ccc(C2CC3C(CN2S(=O)(=O)c2ccc(C)cc2)C(=O)CC(c2ccc(CC)cc2)N3S(=O)(=O)c2ccc(C)cc2)cc1 (centres undefined)	none (no result: m-calpain inh, FAS-TE inh, MIN6 prolif, Cardio protect, TAG inh)
CS(=O)(=O)c1ncc(Cl)c(C(=O)Nc2ccc3ccccc3c2)n1	FAS-TE inh 57 (no result: MIN6 prolif) | FAS-TE conf inactive
COC(=O)N1C(=O)[C@](c2ccc(OC)cc2)(C(C)C)N1C(=O)OC	FAS-TE inh 72 (no result: m-calpain inh) | FAS-TE conf 82
COc1cc(/C=N/NC(=O)C(Cc2c[nH]c3ccccc23)NC(=O)OCc2ccccc2)cc([N+](=O)[O-])c1O (centres undefined)	FAS-TE inh 75 (no result: MIN6 prolif, TAG inh) | FAS-TE conf 75
O=C(Nc1cccc2cccnc12)c1csc(COCCO)n1	none (no result: m-calpain inh, MIN6 prolif)
Cc1cc(C)c2nc(N3CCC(C(=O)NCC4CCCO4)CC3)sc2c1 (centres undefined)	none (no result: m-calpain inh, TAG inh)
Cc1cccc(OCc2nnc(SCC(=O)c3c(N)n(C4CC4)c(=O)[nH]c3=O)o2)c1	none (no result: m-calpain inh)
CCOC(=O)C1CCN(C(=O)c2cc(S(=O)(=O)N3CCCCCC3)ccc2OC)CC1	none (no result: m-calpain inh)
Cc1nc(Sc2ccc(Br)cc2)c(C#N)c(C)c1[N+](=O)[O-]	FAS-TE inh 61 | FAS-TE conf inactive
COc1ccc(-c2nnc(SC)nc2-c2ccc(OC)c([N+](=O)[O-])c2)cc1[N+](=O)[O-]	FAS-TE inh 69 (no result: m-calpain inh) | FAS-TE conf inactive
CCC(NC(=O)CC[C@H]1O[C@@H](n2cc(C)c(=O)[nH]c2=O)C[C@@H]1O)c1ccccc1 (some centres undefined)	none (no result: m-calpain inh, MIN6 prolif)
O=C(NNC(=O)c1cccs1)c1ccccn1	none (no result: m-calpain inh, MIN6 prolif)
Cc1ccc(S(=O)(=O)N2CCOCC2)cc1NC(=O)CSc1nc2ccccc2c(=O)n1Cc1ccccc1	FAS-TE inh 50 (no result: TAG inh) | FAS-TE conf inactive
Cc1cccc(NC(=O)CN2CCN(C(=O)c3ccc(OCc4cn5ccccc5n4)cc3)CC2)c1C	none (no result: m-calpain inh)
Cc1cccc(NC(=O)CSc2cccc3cccnc23)c1C	none (no result: m-calpain inh)
COC(=O)[C@@]1(Cc2ccc(F)cc2)[C@H]2c3cc(C(=O)N4CCCC4)n(CCc4c[nH]c5ccccc45)c3C[C@H]2CN1C(=O)c1ccccc1	FAS-TE inh 62 (no result: m-calpain inh, MIN6 prolif, Cardio protect, TAG inh) | FAS-TE conf inactive
COC(=O)c1cc(C(=O)NCc2ccc3c(c2)OCO3)cc([N+](=O)[O-])c1	FAS-TE inh 59 (no result: m-calpain inh, TAG inh) | FAS-TE conf 71
O=C(CCC(=O)Nc1ccc(Br)cc1)N/N=C/c1cc([N+](=O)[O-])ccc1O	FAS-TE inh 56, Cardio protect 54 | FAS-TE conf 64
